Laboratory results: PMC7862700, “An all-to-all approach to the identification of sequence-specific readers for epigenetic DNA modifications on cytosine”

Columns and labels:
Assay in all cases: DAPPL (digital affinity profiling via proximity ligation, sequencing); 10 mM Tris-HCl pH 7.5, 50 mM NaCl, 1 mM DTT, 4% glycerol, room temperature, 30 min; GST-TFs on glutathione beads, 16-mer random dsDNA library, 0.1% formaldehyde crosslink after washing; high values mean tight binding
Conditions in all cases: protein: recombinant; tags: N-terminal GST; dsDNA, one strand shown
FLI1 = biological target: T1, FLI1 (Homo sapiens, UniProt Q01543 1-452)
T1 sequence: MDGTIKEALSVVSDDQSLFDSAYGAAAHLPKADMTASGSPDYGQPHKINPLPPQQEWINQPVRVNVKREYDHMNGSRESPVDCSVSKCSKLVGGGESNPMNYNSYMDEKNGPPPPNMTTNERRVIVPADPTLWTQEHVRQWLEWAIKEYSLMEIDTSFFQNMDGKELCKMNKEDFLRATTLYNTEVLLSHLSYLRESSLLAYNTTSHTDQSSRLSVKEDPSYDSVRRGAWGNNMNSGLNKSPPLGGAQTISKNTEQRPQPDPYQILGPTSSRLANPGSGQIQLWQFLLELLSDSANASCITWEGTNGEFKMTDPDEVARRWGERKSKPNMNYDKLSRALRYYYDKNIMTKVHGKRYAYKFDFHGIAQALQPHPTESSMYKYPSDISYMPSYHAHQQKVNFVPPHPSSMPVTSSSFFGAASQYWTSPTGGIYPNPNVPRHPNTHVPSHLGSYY
In short: (§1)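 Binding signal is defined as a hexamer's read frequency for one factor over its frequency for the tag-only sample. To obtain reads, GST-fused human transcription factors were expressed in yeast, captured on glutathione beads, barcoded with DNA and pooled with that sample. Pools met 200 nmole of a 16-mer random double-stranded DNA library in Tris/NaCl/DTT/glycerol buffer for 30 min at room temperature before washing, 0.1% formaldehyde crosslinking, proximity ligation (BsaI/T4 ligase, 1 h, 37 °C), PCR and Illumina NextSeq500 sequencing.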

ELK1 = biological target: T2, ELK1 (Homo sapiens, UniProt P19419 1-428)
T2 sequence: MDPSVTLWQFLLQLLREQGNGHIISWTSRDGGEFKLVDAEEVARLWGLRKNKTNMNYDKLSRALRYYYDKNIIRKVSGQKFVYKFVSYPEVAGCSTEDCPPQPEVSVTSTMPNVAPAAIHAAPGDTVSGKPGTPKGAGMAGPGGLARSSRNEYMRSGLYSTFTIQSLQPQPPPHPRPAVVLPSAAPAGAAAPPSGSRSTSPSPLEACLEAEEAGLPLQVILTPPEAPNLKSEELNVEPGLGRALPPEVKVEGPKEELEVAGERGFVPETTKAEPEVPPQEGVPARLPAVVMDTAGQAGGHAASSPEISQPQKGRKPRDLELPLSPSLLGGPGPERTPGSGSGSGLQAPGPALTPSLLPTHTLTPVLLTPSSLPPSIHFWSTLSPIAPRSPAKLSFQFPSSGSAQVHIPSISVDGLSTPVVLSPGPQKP
In short: as §1

GABPA = biological target: T3, GABPA (Homo sapiens, UniProt Q06546 1-454)
T3 sequence: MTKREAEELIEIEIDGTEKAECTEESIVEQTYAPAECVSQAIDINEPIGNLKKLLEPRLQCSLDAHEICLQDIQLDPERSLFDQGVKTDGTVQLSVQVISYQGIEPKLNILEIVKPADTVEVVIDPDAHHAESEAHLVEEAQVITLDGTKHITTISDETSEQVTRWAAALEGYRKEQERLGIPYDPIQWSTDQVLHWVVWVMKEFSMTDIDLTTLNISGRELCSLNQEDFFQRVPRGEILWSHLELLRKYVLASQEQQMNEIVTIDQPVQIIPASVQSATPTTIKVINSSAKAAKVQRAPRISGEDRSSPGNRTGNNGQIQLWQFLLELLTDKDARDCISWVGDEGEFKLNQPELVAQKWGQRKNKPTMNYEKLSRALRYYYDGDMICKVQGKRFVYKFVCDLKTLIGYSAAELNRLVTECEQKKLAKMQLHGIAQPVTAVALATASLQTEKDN
In short: as §1

ERG = biological target: T4, ERG (Homo sapiens, UniProt P11308 1-479)
T4 sequence: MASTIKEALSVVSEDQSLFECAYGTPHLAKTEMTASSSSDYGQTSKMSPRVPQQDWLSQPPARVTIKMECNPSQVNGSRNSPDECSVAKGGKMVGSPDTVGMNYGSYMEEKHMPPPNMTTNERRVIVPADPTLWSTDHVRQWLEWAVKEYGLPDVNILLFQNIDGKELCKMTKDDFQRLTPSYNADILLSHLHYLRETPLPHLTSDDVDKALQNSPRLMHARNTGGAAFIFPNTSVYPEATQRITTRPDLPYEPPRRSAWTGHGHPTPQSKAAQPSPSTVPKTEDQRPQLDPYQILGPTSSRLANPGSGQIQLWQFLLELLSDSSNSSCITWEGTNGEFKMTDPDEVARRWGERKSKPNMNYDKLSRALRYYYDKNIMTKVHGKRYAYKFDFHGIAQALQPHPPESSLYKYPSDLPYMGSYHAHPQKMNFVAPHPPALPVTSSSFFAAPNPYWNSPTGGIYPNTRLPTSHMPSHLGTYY
In short: as §1

ELF1 = ELF1 (Homo sapiens, UniProt P32519 1-619)
Sequence of ELF1 (P32519 whole entry): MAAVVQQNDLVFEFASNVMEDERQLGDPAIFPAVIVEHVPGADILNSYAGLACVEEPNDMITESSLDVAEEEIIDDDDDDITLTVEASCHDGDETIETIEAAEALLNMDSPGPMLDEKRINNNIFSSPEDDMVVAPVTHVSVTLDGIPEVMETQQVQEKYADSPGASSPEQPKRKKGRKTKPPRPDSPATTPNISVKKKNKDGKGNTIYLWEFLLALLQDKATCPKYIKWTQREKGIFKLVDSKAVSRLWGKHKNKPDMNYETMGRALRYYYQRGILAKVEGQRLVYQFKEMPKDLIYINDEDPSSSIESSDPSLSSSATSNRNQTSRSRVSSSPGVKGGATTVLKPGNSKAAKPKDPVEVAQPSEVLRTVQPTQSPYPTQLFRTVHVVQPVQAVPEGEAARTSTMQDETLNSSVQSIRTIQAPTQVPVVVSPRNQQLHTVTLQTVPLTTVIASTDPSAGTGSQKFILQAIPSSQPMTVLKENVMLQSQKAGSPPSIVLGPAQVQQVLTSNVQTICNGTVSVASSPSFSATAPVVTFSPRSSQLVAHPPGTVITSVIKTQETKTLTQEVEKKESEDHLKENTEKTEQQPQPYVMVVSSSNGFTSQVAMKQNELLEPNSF
In short: as §1

EHF = biological target: T5, EHF (Homo sapiens, UniProt Q9NZC4 1-300)
T5 sequence: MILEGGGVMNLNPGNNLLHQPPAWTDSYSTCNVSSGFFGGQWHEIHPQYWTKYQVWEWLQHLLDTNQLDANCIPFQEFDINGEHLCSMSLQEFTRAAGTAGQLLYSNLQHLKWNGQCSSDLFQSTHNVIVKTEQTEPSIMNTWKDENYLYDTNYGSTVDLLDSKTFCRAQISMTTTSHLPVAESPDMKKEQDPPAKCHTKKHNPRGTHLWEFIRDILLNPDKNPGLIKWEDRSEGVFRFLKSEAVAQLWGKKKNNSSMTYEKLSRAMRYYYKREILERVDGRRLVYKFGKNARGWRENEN
In short: as §1

SPI1 = SPI1 (Homo sapiens, UniProt P17947 1-270)
In short: as §1

ELK3 = biological target: T6, ELK3 (Homo sapiens, UniProt P41970 1-407)
T6 sequence: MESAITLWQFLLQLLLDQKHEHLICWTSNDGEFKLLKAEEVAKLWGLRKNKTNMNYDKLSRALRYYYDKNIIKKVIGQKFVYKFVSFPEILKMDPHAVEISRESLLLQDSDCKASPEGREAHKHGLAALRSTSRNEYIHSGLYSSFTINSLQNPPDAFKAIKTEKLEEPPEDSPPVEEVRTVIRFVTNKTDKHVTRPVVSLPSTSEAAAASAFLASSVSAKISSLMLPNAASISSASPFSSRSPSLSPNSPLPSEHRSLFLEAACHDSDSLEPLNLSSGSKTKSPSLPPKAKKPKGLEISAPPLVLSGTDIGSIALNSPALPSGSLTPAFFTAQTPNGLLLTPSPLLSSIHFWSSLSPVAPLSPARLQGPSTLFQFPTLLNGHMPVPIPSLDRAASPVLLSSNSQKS
In short: as §1

FEV = biological target: T7, FEV (Homo sapiens, UniProt Q99581 1-238)
T7 sequence: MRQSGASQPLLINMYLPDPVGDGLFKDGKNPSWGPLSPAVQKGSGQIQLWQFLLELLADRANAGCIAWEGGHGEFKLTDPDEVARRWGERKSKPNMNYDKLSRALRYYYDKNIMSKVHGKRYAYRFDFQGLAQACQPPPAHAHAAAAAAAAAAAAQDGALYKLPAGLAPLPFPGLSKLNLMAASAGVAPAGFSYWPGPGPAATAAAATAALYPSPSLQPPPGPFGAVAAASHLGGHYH
In short: as §1

ETV5 = ETV5 (Homo sapiens, UniProt P41161 1-510)
Sequence of ETV5 (P41161 whole entry): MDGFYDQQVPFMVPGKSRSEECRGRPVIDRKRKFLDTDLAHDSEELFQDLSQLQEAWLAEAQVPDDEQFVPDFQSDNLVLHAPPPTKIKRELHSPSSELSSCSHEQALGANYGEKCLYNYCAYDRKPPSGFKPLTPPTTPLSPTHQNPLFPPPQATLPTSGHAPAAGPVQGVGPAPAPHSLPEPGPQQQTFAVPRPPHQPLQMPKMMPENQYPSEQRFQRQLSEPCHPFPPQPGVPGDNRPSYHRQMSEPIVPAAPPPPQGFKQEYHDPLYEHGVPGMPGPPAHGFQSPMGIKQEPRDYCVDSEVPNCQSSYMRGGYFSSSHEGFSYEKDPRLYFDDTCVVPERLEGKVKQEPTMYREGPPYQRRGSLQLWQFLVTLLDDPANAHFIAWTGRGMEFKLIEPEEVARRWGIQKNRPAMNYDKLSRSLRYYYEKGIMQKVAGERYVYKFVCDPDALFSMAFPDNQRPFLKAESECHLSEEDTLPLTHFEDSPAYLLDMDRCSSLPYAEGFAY
In short: as §1

SPIC = biological target: T8, SPIC (Homo sapiens, UniProt Q8N5J4 1-248)
T8 sequence: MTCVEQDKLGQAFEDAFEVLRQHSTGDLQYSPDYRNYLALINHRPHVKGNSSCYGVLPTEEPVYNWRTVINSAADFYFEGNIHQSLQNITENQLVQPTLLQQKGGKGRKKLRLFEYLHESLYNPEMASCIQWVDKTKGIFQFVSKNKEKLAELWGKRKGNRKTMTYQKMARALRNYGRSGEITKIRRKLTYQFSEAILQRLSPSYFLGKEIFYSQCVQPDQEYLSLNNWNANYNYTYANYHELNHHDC
In short: as §1

ELF4 = ELF4 (Homo sapiens, UniProt Q99607 1-663)
Sequence of ELF4 (Q99607 whole entry): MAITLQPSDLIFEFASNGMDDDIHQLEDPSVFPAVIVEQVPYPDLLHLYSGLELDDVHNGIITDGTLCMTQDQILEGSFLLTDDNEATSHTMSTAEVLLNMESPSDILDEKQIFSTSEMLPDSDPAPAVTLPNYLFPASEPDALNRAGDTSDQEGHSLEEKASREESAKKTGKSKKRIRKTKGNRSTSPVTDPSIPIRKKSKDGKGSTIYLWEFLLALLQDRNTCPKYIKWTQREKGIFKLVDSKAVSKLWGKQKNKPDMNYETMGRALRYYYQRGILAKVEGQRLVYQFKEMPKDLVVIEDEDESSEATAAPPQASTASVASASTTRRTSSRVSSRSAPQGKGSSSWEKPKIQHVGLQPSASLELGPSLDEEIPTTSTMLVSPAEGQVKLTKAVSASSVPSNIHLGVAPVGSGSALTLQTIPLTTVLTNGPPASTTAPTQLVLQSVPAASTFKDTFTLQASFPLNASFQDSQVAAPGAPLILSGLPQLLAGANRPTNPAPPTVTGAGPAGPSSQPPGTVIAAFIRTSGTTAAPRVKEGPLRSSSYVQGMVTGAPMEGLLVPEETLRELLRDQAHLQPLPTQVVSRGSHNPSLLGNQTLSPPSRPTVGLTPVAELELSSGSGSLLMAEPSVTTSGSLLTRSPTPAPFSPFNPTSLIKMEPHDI
In short: as §1

ELK4 = biological target: T9, ELK4 (Homo sapiens, UniProt P28324-2 1-405)
T9 sequence: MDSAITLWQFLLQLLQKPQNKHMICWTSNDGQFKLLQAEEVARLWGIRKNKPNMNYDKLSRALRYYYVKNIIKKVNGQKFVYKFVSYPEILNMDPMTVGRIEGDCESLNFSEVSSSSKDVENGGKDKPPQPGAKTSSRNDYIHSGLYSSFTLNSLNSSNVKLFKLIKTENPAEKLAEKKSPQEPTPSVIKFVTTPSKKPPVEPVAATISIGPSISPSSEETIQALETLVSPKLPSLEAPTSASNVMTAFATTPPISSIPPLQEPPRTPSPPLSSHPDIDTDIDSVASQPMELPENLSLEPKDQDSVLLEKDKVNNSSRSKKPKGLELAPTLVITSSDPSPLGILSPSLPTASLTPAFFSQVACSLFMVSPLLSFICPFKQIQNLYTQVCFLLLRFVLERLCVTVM
In short: as §1

ELF3 = biological target: T10, ELF3 (Homo sapiens, UniProt P78545 1-371)
T10 sequence: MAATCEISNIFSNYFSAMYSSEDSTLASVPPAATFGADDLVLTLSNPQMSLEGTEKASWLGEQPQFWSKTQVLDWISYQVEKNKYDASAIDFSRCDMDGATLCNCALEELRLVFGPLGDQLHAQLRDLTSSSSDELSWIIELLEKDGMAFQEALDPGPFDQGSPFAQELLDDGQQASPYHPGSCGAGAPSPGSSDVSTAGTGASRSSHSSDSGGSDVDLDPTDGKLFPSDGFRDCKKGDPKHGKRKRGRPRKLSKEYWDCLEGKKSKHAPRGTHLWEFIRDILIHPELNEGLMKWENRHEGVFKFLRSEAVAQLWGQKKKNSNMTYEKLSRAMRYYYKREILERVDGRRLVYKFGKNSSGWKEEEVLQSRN
In short: as §1

ETV1 = ETV1 (Homo sapiens, UniProt P50549 1-477)
Sequence of ETV1 (P50549 whole entry): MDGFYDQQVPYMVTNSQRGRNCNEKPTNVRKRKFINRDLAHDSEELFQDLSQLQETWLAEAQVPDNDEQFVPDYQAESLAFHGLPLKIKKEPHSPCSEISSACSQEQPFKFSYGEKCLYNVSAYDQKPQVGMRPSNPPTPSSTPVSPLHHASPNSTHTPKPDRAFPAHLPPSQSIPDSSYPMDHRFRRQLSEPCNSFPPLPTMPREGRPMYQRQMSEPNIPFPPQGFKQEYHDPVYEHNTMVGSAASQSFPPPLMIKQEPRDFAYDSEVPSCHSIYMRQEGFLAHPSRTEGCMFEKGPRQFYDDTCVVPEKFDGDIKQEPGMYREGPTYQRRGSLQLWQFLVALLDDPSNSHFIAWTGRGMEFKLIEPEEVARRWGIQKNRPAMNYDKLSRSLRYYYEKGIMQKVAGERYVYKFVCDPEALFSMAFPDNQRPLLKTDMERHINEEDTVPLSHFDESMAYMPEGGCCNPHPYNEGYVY
In short: as §1

SPIB = SPIB (Homo sapiens, UniProt Q01892 1-262)
Sequence of SPIB (Q01892 whole entry): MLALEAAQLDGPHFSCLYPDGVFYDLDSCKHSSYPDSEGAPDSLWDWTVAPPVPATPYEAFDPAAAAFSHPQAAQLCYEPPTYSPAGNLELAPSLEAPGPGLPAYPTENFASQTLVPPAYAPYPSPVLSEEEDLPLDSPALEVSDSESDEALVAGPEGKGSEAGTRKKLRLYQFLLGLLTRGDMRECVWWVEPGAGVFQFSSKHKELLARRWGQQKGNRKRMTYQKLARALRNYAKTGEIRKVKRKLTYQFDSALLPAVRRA
In short: as §1

ETV2 = biological target: T11, ETV2 (Homo sapiens, UniProt O00321 1-342)
T11 sequence: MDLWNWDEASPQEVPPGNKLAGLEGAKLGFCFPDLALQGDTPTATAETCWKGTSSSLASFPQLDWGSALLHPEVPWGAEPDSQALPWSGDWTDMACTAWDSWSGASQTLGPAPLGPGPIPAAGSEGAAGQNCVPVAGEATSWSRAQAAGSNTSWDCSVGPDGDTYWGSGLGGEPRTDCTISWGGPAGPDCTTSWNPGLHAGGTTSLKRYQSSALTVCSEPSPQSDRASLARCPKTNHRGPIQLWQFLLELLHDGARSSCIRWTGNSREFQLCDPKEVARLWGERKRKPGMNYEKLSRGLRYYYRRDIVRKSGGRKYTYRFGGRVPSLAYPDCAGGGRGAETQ
In short: as §1

CRX = CRX (Homo sapiens, UniProt O43186 1-299)
Sequence of CRX (O43186 whole entry): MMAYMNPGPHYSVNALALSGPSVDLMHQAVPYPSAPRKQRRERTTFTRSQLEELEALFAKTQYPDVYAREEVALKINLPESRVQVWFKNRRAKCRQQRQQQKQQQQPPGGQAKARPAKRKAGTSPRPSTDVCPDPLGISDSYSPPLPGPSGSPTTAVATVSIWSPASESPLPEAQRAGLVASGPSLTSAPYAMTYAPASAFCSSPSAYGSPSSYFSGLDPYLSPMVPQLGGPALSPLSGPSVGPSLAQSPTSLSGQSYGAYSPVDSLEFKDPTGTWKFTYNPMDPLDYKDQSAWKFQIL
In short: as §1

Sequence | binding signal (FLI1) | binding signal (ELK1) | binding signal (GABPA) | binding signal (ERG) | binding signal (ELF1) | binding signal (EHF) | binding signal (SPI1) | binding signal (ELK3) | binding signal (FEV) | binding signal (ETV5) | binding signal (SPIC) | binding signal (ELF4) | binding signal (ELK4) | binding signal (ELF3) | binding signal (ETV1) | binding signal (SPIB) | binding signal (ETV2) | binding signal (CRX)
GATATG | 1.15 fold enrichment (6-mer frequency, TF over GST control) | 1.06 fold enrichment (6-mer frequency, TF over GST control) | 1.07 fold enrichment (6-mer frequency, TF over GST control) | 1.11 fold enrichment (6-mer frequency, TF over GST control) | 1.03 fold enrichment (6-mer frequency, TF over GST control) | 1.12 fold enrichment (6-mer frequency, TF over GST control) | 1.06 fold enrichment (6-mer frequency, TF over GST control) | 1.04 fold enrichment (6-mer frequency, TF over GST control) | 1.08 fold enrichment (6-mer frequency, TF over GST control) | 1.1 fold enrichment (6-mer frequency, TF over GST control) | 1.23 fold enrichment (6-mer frequency, TF over GST control) | 1.11 fold enrichment (6-mer frequency, TF over GST control) | 1.07 fold enrichment (6-mer frequency, TF over GST control) | 1.08 fold enrichment (6-mer frequency, TF over GST control) | 1.03 fold enrichment (6-mer frequency, TF over GST control) | – | – | –
TCAACG | 1.12 fold enrichment (6-mer frequency, TF over GST control) | 1.05 fold enrichment (6-mer frequency, TF over GST control) | 1.09 fold enrichment (6-mer frequency, TF over GST control) | 1.08 fold enrichment (6-mer frequency, TF over GST control) | 1.14 fold enrichment (6-mer frequency, TF over GST control) | 1.06 fold enrichment (6-mer frequency, TF over GST control) | 1 fold enrichment (6-mer frequency, TF over GST control) | 1.22 fold enrichment (6-mer frequency, TF over GST control) | 1.06 fold enrichment (6-mer frequency, TF over GST control) | 1.12 fold enrichment (6-mer frequency, TF over GST control) | 1.1 fold enrichment (6-mer frequency, TF over GST control) | 1.11 fold enrichment (6-mer frequency, TF over GST control) | 1.09 fold enrichment (6-mer frequency, TF over GST control) | – | 1.15 fold enrichment (6-mer frequency, TF over GST control) | 1.12 fold enrichment (6-mer frequency, TF over GST control) | 1.18 fold enrichment (6-mer frequency, TF over GST control) | 1.1 fold enrichment (6-mer frequency, TF over GST control)
